High-throughput results deposited in PubChem BioAssay by several laboratories.
In the library only some 3.2% were active in any assay of this set; here they are far more common.
ERa SRC1 pot: enhances coactivator binding to human estrogen receptor alpha. TR-FRET ERalpha-LBD/SRC-Cy5 coactivator binding, 2 h; 100 = basal binding, no effect. coactivator binding (% of control), % at 25.6 µM. actives 1.3% (n = 86,000); in the data active = activity above about 200%;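 note: binding measured in presence of low estradiol as agonist stimulus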
ERa SRC1 inh: ER-alpha (human) coactivator binding inhibition; inhibition, % at 25.6 µM; TR-FRET ER-alpha LBD / SRC-1 peptide, estradiol-bound; actives 1.7% (n = 86,000); AID 629; P03372; in the data active = inhibition above about 50%
Calb biofilm kill: kills Candida albicans biofilms; AID 834; actives 0.14% (n = 85,000); inhibition, % at 6 µM; C. albicans biofilm + clotrimazole, Alamar Blue;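 active = inhibition above 20%; inactive = inhibition below 20%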;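 note: preformed 24 hr biofilms exposed to compound for 48 hr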
ERb SRC1 inh: blocks coactivator binding to human estrogen receptor beta. inhibition, % at 25.6 µM. AID 633. actives 1.3% (n = 86,000). TR-FRET ER-beta LBD / SRC1-Cy5 peptide binding; receptor agonist-loaded with 1 µM estradiol;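 active = compounds whose percent inhibition of the receptor-coactivator binding signal exceeds about 50% in the single-dose screen, limit read from the data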
EphB4 ephrin blk: blocks human EphB4 binding to ephrin-B2; P54760; EphB4 LBD / TNYL-RAW-Alexa532 peptide, fluorescence polarization; inhibition, % at 7 µM; actives 0.15% (n = 97,000); AID 720;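 active = inhibition above the screen-wide mean inhibition plus 3 SD, cut at about 15% in these data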
MT1-MMP txn act: MT1-MMP promoter transcription activation | HT1080 MT1-MMP promoter luciferase reporter, luminescence, overnight; hits give high values | activation factor at 10 µM | actives 0.16% (n = 86,000) | AID 750;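 active = activation factor of at least 2 for MT1-MMP transcription at 10 µM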
Numbers stand for hits; – = inactive; · = no result shown; [ ] = remark or other dose.

SMILES	ERa SRC1 pot	ERa SRC1 inh	Calb biofilm kill	ERb SRC1 inh	EphB4 ephrin blk	MT1-MMP txn act
C1CNC2NCCNC2N1 (stereo not given)	–	–	–	–	–	–
CC1CCC/C=C/C2CC(O)CC2C(O)/C=C/C(=O)O1 (stereo not given)	–	–	–	–	–	·
CCCN1[C@@H]2C[C@@H](O)CC[C@@H]2C[C@H]1C(=O)OC	·	·	·	·	·	–
CCCC[C@@H]1C[C@H]1[C@@H](NP(=O)(c1ccccc1)c1ccccc1)c1ccc(Cl)cc1	·	·	·	·	·	–
CN1C[C@H](CNC(=O)OCc2ccccc2)C[C@@H]2c3cccc4c3c(cn4C)C[C@H]21	–	–	–	–	·	–
Cc1cc(OC(=O)c2ccco2)c2c3c(c(=O)oc2c1)CCCC3	–	–	–	–	15	–
CCCC/C=C/[C@@H](NP(=O)(c1ccccc1)c1ccccc1)c1ccccc1OC	·	·	·	·	·	–
CN1CCC(n2nccc2N)CC1	–	–	–	–	–	–
CCOc1ccccc1-n1c(O)c(C=NCc2ccc3c(c2)OCO3)c(=O)[nH]c1=O	–	–	–	–	–	–
O=c1[nH]c(=O)n(Cc2ccco2)c(O)c1C=NCc1cccs1	–	–	–	–	–	·
Nc1ccnn1C1CCNCC1	–	96[fluorescence artefact?]	–	95[fluorescence artefact?]	–	–
CN(C)CCN=Cc1c(O)n(CCC2=CCCCC2)c(=O)[nH]c1=O	–	–	–	–	–	–
N#Cc1c(/N=C/c2c(O)n(Cc3ccco3)c(=O)[nH]c2=O)sc2c1CCCC2	–	–	–	75	–	–
COC(=O)[C@H]1C[C@H]2CC[C@H](O)C[C@H]2N1CC1CC1	·	·	·	·	·	–
Cc1cc(/C=C2/C(=O)NC(=O)N(c3ccccc3)C2=O)c(C)n1-c1ccc(F)cc1	–	52	–	–	–	–
CCn1ncc(/C=C2/CC3C4CC=C5CC(O)CCC5(C)C4CCC3(C)C2=O)c1C (stereo not given)	542[fluorescence artefact?]	–	–	–	–	–
C[C@H]1CCC[C@@H](O)CCC/C=C/c2cc(O)cc(O)c2C(=O)O1	466	–	–	–	–	–
O=C(Nc1ccc(F)cc1)N1CC2CC(C1)c1cccc(=O)n1C2 (stereo not given)	–	–	–	–	–	–
CC[C@@H](CO)NC(=O)[C@@H]1C=C2c3cccc4c3c(cn4C)C[C@H]2N(C)C1	–	–	–	51[fluorescence artefact?]	·	–
O=c1[nH]c(=O)n(CCC2=CCCCC2)c(O)c1C=Nc1cccc(F)c1	254	–	–	–	–	–
O=C1NC(=O)C(=Cc2cn(CCOc3ccc4c(c3)OCO4)c3ccccc23)C(=O)N1	–	84[fluorescence artefact?]	–	60[fluorescence artefact?]	–	–
CC1N(P(=O)(c2ccccc2)c2ccccc2)CC(O)(c2ccccc2)CC12CC2 (stereo not given)	·	·	·	·	·	–
Cc1ccc(S(=O)(=O)Cc2ccc(C(=O)N3CCC4(CC3)OCCO4)o2)cc1	–	51	–	56	–	–
O=c1[nH]c(=O)n(CCc2ccccc2)c(O)c1C=NCc1ccc2c(c1)OCO2	267[fluorescence artefact?]	55[fluorescence artefact?]	–	–	–	–
CN1C(=O)/C(=C/c2ccc(N3CCCCCC3)o2)C(=O)NC1=S	–	–	–	–	–	2.2
Nc1ccccc1N=Cc1c(O)n(CCC2=CCCCC2)c(=O)[nH]c1=O	–	57	–	–	–	–
